POLK inh = qHTS for Inhibitors of Polymerase Kappa; AID 588579, 2011; Potency, µM (titrated, usually from 107 µM), inactives show top-dose activity, negative = inhibition, most hits filed as inhibitors; 400,000 tested, 0.53% active; purified Pol kappa, fluorescent DNA synthesis assay, 10 min; note: % is set by controls: 0 for no effect and ±100 for the full control effect
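Inhibition of 10 nM Pol kappa is measured by a fluorescent read-out at 0 and 10 min following addition of 50 nM substrate (final), with a 15-min room-temperature compound preincubation.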
Pol beta inh = qHTS Assay for Inhibitors of DNA Polymerase Beta; Pol beta primer extension/strand displacement, fluorescence kinetic; Potency, µM (highest dose often 114 µM), for the others: at the top dose activity change, negative = inhibition, most hits filed as inhibitors; 340,000 tested, 1.3% active; AID 485314, 2010; note: % is set by controls: 0 for no effect and ±100 for the full control effect
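10 nM enzyme + cpd, 15 min RT; start with substrate 50 nM final; read 0 min and after 10 min RT. Corrected, normalized data; 4-parameter Hill curve fit.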
POLH inh = qHTS for Inhibitors of Polymerase Eta. recombinant Pol eta, fluorescent DNA replication assay. Potency, µM (series often up to 114 µM), for the others: at the highest dose activity change, negative = inhibition, hits mostly inhibitors. 390,000 tested, 1.2% active. AID 588591, 2011; note: % is set by controls: 0 for no effect and ±100 for the full control effect
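Pol eta at 10 nM preincubated with compounds 15 min at room temperature; reaction started with fluorescent substrate (50 nM final) and read kinetically at 0 and 10 min.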
FEN1 inh = qHTS Assay for the Inhibitors of Human Flap endonuclease 1 (FEN1); P39748; Potency, µM (series often up to 114 µM), without a hit: at the highest dose activity change, negative = inhibition, hits mostly inhibitors; Recombinant FEN1 flap cleavage, fluorescence, 15 min; 390,000 tested, 0.35% active; note: % is set by controls: 0 for no effect and ±100 for the full control effect; nearly all actives have a fitted effect of over 65% in size
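FEN1 at 10 nM preincubated with compounds 15 min at room temperature, then flap DNA substrate added at 50 nM final. Signal read at 0 and 15 min; concentration-response fitted with four-parameter Hill equation.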
TDP1 inh = qHTS Assay for Inhibitors of Tyrosyl-DNA Phosphodiesterase (TDP1) | recombinant TDP1, AlphaScreen DNA substrate cleavage | 350,000 tested, 0.28% active | Potency, µM (series often up to 130 µM), for the others: top-dose activity change, negative = inhibition, usual class: inhibitors | Tyrosyl-DNA phosphodiesterase 1 (Homo sapiens), Q9NUW8 | AID 485290, 2010; note: % is set by controls: 0 for no effect and ±100 for the full control effect; nearly all actives have a fitted effect of over 40% in size
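Recombinant E. coli-expressed Tdp1 (1 nM) preincubated with compound 15 min at RT, then 5'-biotin/3'-phosphotyrosine-FITC DNA substrate (15 nM) added for 5 min. AlphaScreen beads (10 ug/ml) added, 10 min RT; tyrosine-FITC cleavage read as signal loss.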
Pol iota inh = qHTS for Inhibitors of Polymerase Iota; Potency, µM (series often up to 115 µM), without a hit: at the top dose activity, negative = inhibition, most hits filed as inhibitors; 390,000 tested, 1% active; Pol iota fluorescent replication assay, 10 min
Target sequence (Q9UNA4 whole entry, looked up): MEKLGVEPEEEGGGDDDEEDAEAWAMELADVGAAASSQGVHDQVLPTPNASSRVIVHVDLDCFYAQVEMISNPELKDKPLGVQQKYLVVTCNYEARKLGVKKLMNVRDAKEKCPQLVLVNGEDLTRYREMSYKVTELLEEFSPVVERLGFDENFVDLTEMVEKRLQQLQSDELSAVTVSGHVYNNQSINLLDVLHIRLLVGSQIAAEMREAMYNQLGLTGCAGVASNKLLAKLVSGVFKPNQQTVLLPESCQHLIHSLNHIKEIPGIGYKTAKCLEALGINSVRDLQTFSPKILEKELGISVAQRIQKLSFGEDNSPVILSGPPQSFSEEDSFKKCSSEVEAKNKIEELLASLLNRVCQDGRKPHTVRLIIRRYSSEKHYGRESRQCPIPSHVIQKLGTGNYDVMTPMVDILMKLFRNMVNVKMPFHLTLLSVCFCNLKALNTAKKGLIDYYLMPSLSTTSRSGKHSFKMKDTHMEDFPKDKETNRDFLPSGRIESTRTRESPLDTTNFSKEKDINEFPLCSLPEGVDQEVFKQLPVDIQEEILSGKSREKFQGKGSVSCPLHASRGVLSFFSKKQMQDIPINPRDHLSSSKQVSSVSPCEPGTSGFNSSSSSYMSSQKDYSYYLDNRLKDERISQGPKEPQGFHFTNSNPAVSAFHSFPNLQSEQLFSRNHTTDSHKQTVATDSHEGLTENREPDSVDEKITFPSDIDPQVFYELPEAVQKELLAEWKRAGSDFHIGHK
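Fluorescent replication assay read twice, at 0 min and 10 min after adding 50 nM (final) substrate. Enzyme (10 nM) and compounds were first incubated 15 min at room temperature; enzyme-free buffer wells were negative controls.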
* = called active by the depositor; ? = inconclusive; . = no result shown; [ ] = remark or other dose. This is a sample that favours compounds with a hit; in the whole collection about 2.4% have one here. Calls come from the whole dose curve; as a rule, active = well fitted curve in the direction sought with a large enough effect; inconclusive = small, poorly fitted or top-dose-only effect, or another doubt; inactive = no such curve, though single readings can be large; an effect the other way counts as inactive or inconclusive. Potency is the fitted concentration of half-maximal effect.

SMILES	POLK inh	Pol beta inh	POLH inh	FEN1 inh	TDP1 inh	Pol iota inh
COc1cc(OC)c(NC(=O)CCCn2nc(C)c3sc4ccccc4c3c2=O)cc1Cl	?	16µM*	-18%	35µM*	0%	?
CCOC(=O)N1CCN(/[N+]([O-])=N/OCOC)CC1	8%	.	.	19%	.	24%
O=C1CC(c2ccccc2)Cc2[nH]c(=O)c(C(=O)O)cc21 (configuration not stated)	1%	.	.	7%	.	27%
CSc1nsc(/C=C/Nc2ccc(F)cc2F)c1C#N	-22%	-8%	5%	-13%	7%	119%
O=C1CC(c2ccco2)Cc2[nH]c(=O)c(C(=O)Nc3ccccc3)cc21 (configuration not stated)	-12%	.	.	-12%	.	20%
Cc1sc2ccccc2[n+]1CCCC[n+]1c(C)sc2ccccc21	3%	.	.	4%	.	-6%
Cc1nn(-c2ccc(N3CCCC3)nn2)c(C)c1CCC(=O)NCc1ccc(OC(C)C)cc1	2%	1%	-1%	3%	2%	14%
CCOC(=O)c1ccc(NC(=O)CSc2nnc(-c3ccncc3)n2-c2ccccc2)cc1	-10%[60.1 µM]	2.2µM*	0%	-3%	5%	-19%
O=c1[nH]c2ccc(S(=O)(=O)N3CCN(c4ccccc4)CC3)cc2[nH]c1=O	?	45µM*	79µM*	56µM*	-12%	40µM*
CSC1=N/C(=C\c2ccc(Br)o2)C(=O)S1	32µM*	40µM*	8.9µM*	-28%	?	7.1µM*
CCc1ccc(N2C(=O)CC(N(CC3CCCO3)C(=O)/C=C/C(=O)O)C2=O)cc1 (configuration not stated)	-15%	45µM*	?	9%	-1%	-3%
Cc1ccnc(Nc2nc(-c3ccc(O)c(O)c3)cs2)c1	-26%	?	?	?	13%	?
CC(=O)N1CCc2c(sc(NC(=O)C3CC3)c2-c2nc3ccccc3s2)C1	-19%	24%	25µM*	?	1%	48%
Clc1ccc(/C=C/c2ccc3ccccc3n2)cc1Cl	-5%	.	.	?	.	-3%
COc1cc(NC(=O)C2=C(C)Nc3nnnn3C2c2ccc(SC)cc2)c(OC)cc1Cl (configuration not stated)	-1%	-26%	0%	-5%	5%	-22%
O=C1C(=O)c2ccccc2C(O)=C1CCCCl	-9%	30%	?	?	-5%	14µM*
CCn1c(=O)cc(OCC(=O)NCc2ccc(C)o2)c2ccccc21	-16%	12%	-1%	-9%	-2%	-17%
Cc1cc2c(OCC(CNC(C)(C)C)OC(=O)c3ccccc3)cccc2[nH]1 (configuration not stated)	2%[19.4 µM]	.	.	.	7%	.
CCN1CCCC1CNC(=O)c1ccc2c(c1)NC(=O)/C(=C\c1ccccc1Cl)S2 (configuration not stated)	.	.	-23%	.	.	.
O=C1c2c(O)cc(O)cc2OC(c2ccc(O)c(O)c2)C1O (configuration not stated)	6µM*	1.9µM*	5.6µM*	.	-2%[56.1 µM]	4µM*
O=C(c1cccc(F)c1)N1CCC2(CC1)CCN(c1ncccn1)CC2	4%[60.1 µM]	.	.	.	.	.
CC(C)C(=O)Nc1ccc(/C=C2\C=Cc3ccccc32)cc1	-11%	.	.	-7%	.	23%
Cc1ccc(C(=O)N[C@H](C(=O)OCc2cc(=O)n3c(n2)sc2ccccc23)C(C)C)cc1	?	14µM*	?	1%	3%	?
CC(C)(C)c1ccc(S(=O)(=O)/N=C2\C=C(NS(=O)(=O)c3ccccc3)C(=O)c3ccccc32)cc1	-12%	?	79µM*	?	11%	?
Cc1ccc(NC(=O)Nc2cnc3ccccc3c2)cc1	-10%	20µM*	-10%	9%	4%	-5%
SMILES	POLK inh	Pol beta inh	POLH inh	FEN1 inh	TDP1 inh	Pol iota inh
COc1cccc(C2c3c(ncn(-c4ccc(Br)cc4)c3=N)Oc3ccc4ccccc4c32)c1 (configuration not stated)	.	.	.	.	3%	.
COc1ccccc1NS(=O)(=O)c1ccc(N/N=C/c2ccccc2OCC(=O)O)c([N+](=O)[O-])c1	-20%	-9%	?	?	3%	?
Cc1ccc(-c2csc(NC(=O)c3ccc(Br)cc3)c2C(=O)O)cc1	1%	20%	50µM*	11%	.	24%
Cc1cc(C)c(S(=O)(=O)Nc2ccc3oc4c(c3c2)C(=O)CC(C)(C)C4)cc1C	-3%	-12%	-10%	-15%	.	79µM*
COc1cc2nc(N3CCCN(C)CC3)nc(N(C)C)c2cc1OC	-23%	.	.	?	.	?
COC(=O)c1cc2oc3ccccc3c2n1Cc1cc(C)ccc1C	-13%	4%	.	17%	-2%	2%
CC(=O)Nc1ccc(Sc2ccc([N+](=O)[O-])o2)cc1	-23%	.	32µM*	3%	.	?
Cc1cc2[nH]c3c(=O)n(Cc4ccccc4F)ncc3c2s1	.	.	.	.	0%	.
O=C(Cc1cccs1)Nc1nnc(-c2ccncc2)s1	-12%	?	-21%	-11%	0%	63µM*
O=Cc1cc(N=Nc2cccc(C(=O)O)c2)ccc1O	?	35µM*	?	-14%	0%	?
C=C(C)C(=O)OCCCCCCCCCC	.	.	.	.	6%	.
CCN(c1ccccc1)S(=O)(=O)c1ccc(Oc2ccc(-n3ccnc3)cc2)nc1	-10%	40µM*	4%	-2%	-9%	9%
O=C(NNC(=O)C1CC(c2cccs2)=NO1)Nc1ccc(Cl)cc1 (configuration not stated)	-37%	45µM*	-23%	4%	1%	?
COc1ccc(OC)c(NC(=O)c2nnn(CC(=O)Nc3ccc4c(c3)OCO4)c2N)c1	-3%	?	16µM*	-13%	.	64%

Assay outcomes as filed in PubChem.
